Laboratory results published in PubChem BioAssay (NCI).
Compounds without any hit were thinned out: in the full panel of roughly 79,000, 15% have a hit. The source made the active and inactive calls. Rule as the data show it: active = growth inhibition above about 70%; inactive = the rest.

Legend:
[1] = NCI Yeast Anticancer Drug Screen. Data for the rad52 strain (AID 147);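 also: 0% = growth of vehicle-treated control cultures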; details: S. cerevisiae rad52 mutant growth inhibition, active compounds read high
How it was run: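 Compounds are applied to a genetically defined yeast strain lacking normal DNA damage repair, and inhibition of growth is expressed relative to cultures given vehicle only.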

[2] = NCI Yeast Anticancer Drug Screen. Data for the wt1 strain (AID 149);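 also: 0% = growth of vehicle-treated wt1 cultures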; details: S. cerevisiae wt1 strain (SPY 50644) growth inhibition, active compounds read high
How it was run: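 Yeast wt1 strain exposed to compounds; growth inhibition measured relative to vehicle-treated controls.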

[3] = NCI Yeast Anticancer Drug Screen. Data for the rad50EPP+ strain (AID 151);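 also: 0% = growth of vehicle-treated control cultures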; details: S. cerevisiae rad50 mutant strain, active compounds read high
How it was run: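 Compounds were applied to the rad50EPP+ yeast strain, which bears a defined DNA repair alteration, and growth inhibition was determined relative to vehicle-treated cultures.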

[4] = NCI Yeast Anticancer Drug Screen. Data for the mgt1 strain (AID 153); details: S. cerevisiae mgt1 mutant growth inhibition, active compounds read high
How it was run: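 Strain: mgt1 yeast, one of a set carrying defined DNA damage repair or cell cycle control alterations. Compound-treated growth compared with vehicle.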

[5] = NCI Yeast Anticancer Drug Screen. Data for the rad50 strain (AID 155);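 also: 0% = growth of vehicle-only cultures of the same strain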; details: S. cerevisiae rad50 strain growth inhibition, active compounds read high
How it was run: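 Yeast carrying a defined DNA repair defect were exposed to test compounds, and growth was compared with vehicle-treated controls to give percent inhibition.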

[6] = NCI Yeast Anticancer Drug Screen. Data for the mec2-1 strain (AID 157); details: S. cerevisiae mec2-1 strain, active compounds read high
How it was run: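 Strain: mec2-1 (DNA repair/cell cycle alteration). Compound exposure, then growth measured; inhibition expressed relative to vehicle.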

[7] = NCI Yeast Anticancer Drug Screen. Data for the rad14 strain (AID 159);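 also: 0% = growth of vehicle-treated control cultures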; details: S. cerevisiae rad14 strain growth inhibition, active compounds read high
How it was run: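 Yeast cells carrying a defined DNA-repair defect were exposed to compounds, and growth inhibition was calculated relative to vehicle-treated control cultures.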

[8] = NCI Yeast Anticancer Drug Screen. Data for the sgs1 mgt1 strain (AID 161);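 also: 0% = growth of cultures given vehicle only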; details: S. cerevisiae sgs1 mgt1 strain, active compounds read high
How it was run: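 Mutant yeast exposed to compound; growth scored against vehicle-only wells.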

[9] = NCI Yeast Anticancer Drug Screen. Data for the CLN2oe strain (AID 163);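 also: 0% = growth of vehicle-only control cultures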; details: S. cerevisiae CLN2oe strain, active compounds read high
How it was run: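 Growth of a genetically modified yeast strain is measured after compound exposure and compared with cultures given vehicle alone.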

[10] = NCI Yeast Anticancer Drug Screen. Data for the cln2 rad14 strain (AID 165);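 also: 0% = growth equal to vehicle treated cultures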; details: S. cerevisiae cln2 rad14 strain, active compounds read high
How it was run: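 Compounds are applied to the cln2 rad14 yeast strain, and growth is then compared with that of vehicle-treated cultures to give inhibition.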

[11] = NCI Yeast Anticancer Drug Screen. Data for the bub3 strain (AID 167); details: S. cerevisiae bub3 mutant strain, active compounds read high
How it was run: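 Compounds were applied to a genetically altered yeast strain carrying a cell-cycle control defect. Growth inhibition was scored against vehicle-treated controls.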

[12] = NCI Yeast Anticancer Drug Screen. Data for the wt2 strain (AID 169);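 also: 0% = growth of vehicle-treated yeast cultures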; details: S. cerevisiae wt2 strain growth inhibition, active compounds read high
How it was run: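 This strain belongs to a panel of yeast strains with defined genetic alterations in DNA damage repair or cell cycle control. Compounds are applied, and growth inhibition is measured against vehicle-treated cultures.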

[13] = NCI Yeast Anticancer Drug Screen. Data for the mlh1 strain (AID 171);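 also: 0% = growth of vehicle-treated control cultures of the same strain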; details: S. cerevisiae mlh1 strain growth inhibition, active compounds read high
How it was run: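 Growth of the mutant yeast strain after compound exposure, expressed as inhibition relative to vehicle-only controls.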

[14] = NCI Yeast Anticancer Drug Screen. Data for the sgs1 strain (AID 173);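 also: 0% = growth of vehicle-only control cultures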; details: S. cerevisiae sgs1 mutant, active compounds read high
How it was run: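 Growth of a yeast strain bearing a defined genetic alteration is measured after compound treatment. Inhibition is expressed relative to vehicle-only controls.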

[15] = NCI Yeast Anticancer Drug Screen. Data for the mlh1 rad18 strain (AID 175); details: S. cerevisiae mlh1 rad18 strain growth inhibition, active compounds read high
How it was run: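 Read-out is yeast growth inhibition, calculated against vehicle-only controls. The compound was applied to a strain engineered with DNA damage repair alterations.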

[16] = NCI Yeast Anticancer Drug Screen. Data for the rad18 strain (AID 177); details: S. cerevisiae rad18 mutant growth inhibition, active compounds read high
How it was run: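 Growth of the mutant yeast strain after compound exposure, normalised to vehicle-only cultures.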

[17] = at 5.0 µM (retest, dose inferred, filed as 0.5)
[18] = at 50.0 µM (retest, dose inferred, filed as 5.0)

Measured: growth inhibition

O=C(O)c1cc2ccccc2c2c1C(=O)c1ccccc1-2
active: [1]; at 11.0 µM 74% | [1]; at 33.0 µM 96% | [1]; at 100.0 µM 94% | [2]; at 33.0 µM 94% | [2]; at 100.0 µM 94% | [4]; at 33.0 µM 95% | [4]; at 100.0 µM 95% | [5]; at 11.0 µM 77% | [5]; at 33.0 µM 95% | [5]; [18] 94% | [5]; at 50.0 µM 88.2% | [5]; at 100.0 µM 93% | [6]; at 33.0 µM 95% | [6]; [18] 96% | [6]; at 50.0 µM 91.5% | [6]; at 100.0 µM 92% | [7]; at 33.0 µM 94% | [7]; at 100.0 µM 95% | [8]; [18] 94% | [8]; at 50.0 µM 92.6% | [9]; at 33.0 µM 96% | [9]; at 100.0 µM 95% | [10]; [18] 97% | [10]; at 50.0 µM 88.8% | [11]; at 33.0 µM 95% | [11]; [18] 96% | [11]; at 50.0 µM 90.8% | [11]; at 100.0 µM 94% | [12]; at 33.0 µM 96% | [12]; at 100.0 µM 95% | [13]; at 33.0 µM 95% | [13]; at 100.0 µM 95% | [14]; at 33.0 µM 95% | [14]; at 100.0 µM 96% | [15]; [18] 97% | [15]; at 50.0 µM 90% | [16]; at 33.0 µM 95% | [16]; at 100.0 µM 94%
inactive: [1]; at 1.2 µM -3% | [1]; at 3.7 µM 21% | [2]; at 1.2 µM -4% | [2]; at 3.7 µM 16% | [2]; at 11.0 µM 47% | [3]; at 1.2 µM -23% | [3]; at 3.7 µM -36% | [3]; at 11.0 µM 10% | [3]; at 33.0 µM 47% | [3]; at 100.0 µM 67% | [4]; at 1.2 µM 11% | [4]; at 3.7 µM 20% | [4]; at 11.0 µM 43% | [5]; at 1.2 µM 4% | [5]; at 3.7 µM 19% | [5]; [17] 8% | [6]; at 1.2 µM -9% | [6]; at 3.7 µM 9% | [6]; [17] 25% | [6]; at 11.0 µM 29% | [7]; at 1.2 µM 8% | [7]; at 3.7 µM 21% | [7]; at 11.0 µM 43% | [8]; [17] 0% | [9]; at 1.2 µM 13% | [9]; at 3.7 µM 28% | [9]; at 11.0 µM 64% | [10]; [17] 45% | [11]; at 1.2 µM -1% | [11]; at 3.7 µM 7% | [11]; [17] 14% | [11]; at 11.0 µM 56% | [12]; at 1.2 µM -1% | [12]; at 3.7 µM 11% | [12]; at 11.0 µM 49% | [13]; at 1.2 µM 9% | [13]; at 3.7 µM 14% | [13]; at 11.0 µM 59% | [14]; at 1.2 µM 18% | [14]; at 3.7 µM 28% | [14]; at 11.0 µM 69% | [15]; [17] 22% | [16]; at 1.2 µM 5% | [16]; at 3.7 µM 12% | [16]; at 11.0 µM 43%
